The source of these data is PubChem BioAssay (NCATS).

Records with an inconclusive call do not appear. Calls of active or inactive are those of the source. The call rests on the fitted dose curve; in most records, active means well fitted curve in the direction sought with a large enough effect; inconclusive means small, poorly fitted or top-dose-only effect, or another doubt; inactive means no such curve, though single readings can be large; an effect the other way counts as inactive or inconclusive.

The nature of test [1]: Quantitative High-Throughput drug screen in 47 multiple myeloma cell lines against the NCATS MIPE library collection: ARP1_JJKsccF8 cell viability assay (AID 1918928; further: nearly all actives have a fitted effect of over 40% in size; further: potency means the concentration at half of the fitted maximal effect). An outline of the steps:
(§1)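 ATP readout (CellTiter-Glo), 48 h drug incubation, 37 °C/5% CO2, 500 cells per well; normalisation to DMSO (100%) and media-only (0%) controls.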

Test [2] in a line: Quantitative High-Throughput drug screen in 47 multiple myeloma cell lines against the NCATS MIPE library collection: KMM1_JCRB cell viability assay (AID 1918960). Further: nearly all actives have a fitted effect of over 30% in size. Further: potency means the concentration at half of the fitted maximal effect. An outline of the steps: as §1
A short description of test [3]: Quantitative High-Throughput drug screen in 47 multiple myeloma cell lines against the NCATS MIPE library collection: KHM11_PLB cell viability assay (AID 1918962). Further: nearly all actives have a fitted effect of over 35% in size. Further: potency means the concentration at half of the fitted maximal effect. An outline of the steps:
(§2)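 Inhibition of cell viability is measured here. Each line was plated at 500 cells per well, treated with MIPE 4.0 drugs, kept 48 hours at 37C, then assayed for ATP content by CellTiter-Glo luminescence.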

Test [4] is described as follows: Quantitative High-Throughput drug screen in 47 multiple myeloma cell lines against the NCATS MIPE library collection: Karpas620_DSMZ cell viability assay (AID 1918959). Further: nearly all actives have a fitted effect of over 30% in size. Further: potency means the concentration at half of the fitted maximal effect. An outline of the steps:
as §2

A short description of test [5]: Quantitative High-Throughput drug screen in 47 multiple myeloma cell lines against the NCATS MIPE library collection: JIM3_ECACC cell viability assay (AID 1918963; further: nearly all actives have a fitted effect of over 35% in size; further: potency means the concentration at half of the fitted maximal effect). The essentials:
as §2

The nature of test [6]: Quantitative High-Throughput drug screen in 47 multiple myeloma cell lines against the NCATS MIPE library collection: JJN3_DSMZ cell viability assay (AID 1918966; further: nearly all actives have a fitted effect of over 50% in size; further: potency means the concentration at half of the fitted maximal effect). The essentials:
(§3)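 CellTiter-Glo ATP luminescence gave viability after 48 h compound treatment at 37C of 500 multiple myeloma cells per well. Normalisation used DMSO-only wells as 100% and media-only wells as 0% viability; primary qHTS of approved and investigational drugs.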

Test [7] can be described thus: Quantitative High-Throughput drug screen in 47 multiple myeloma cell lines against the NCATS MIPE library collection: JIM1_ECACC cell viability assay (AID 1918964; further: potency means the concentration at half of the fitted maximal effect). An outline of the steps:
as §3

Test [8] is described as follows: Quantitative High-Throughput drug screen in 47 multiple myeloma cell lines against the NCATS MIPE library collection: INA6_PLB cell viability assay (AID 1918965; further: nearly all actives have a fitted effect of over 55% in size; further: potency means the concentration at half of the fitted maximal effect). An outline of the steps:
(§4)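 qHTS of the MIPE 4.0 collection: 500 myeloma cells/well, 48 h drug exposure at 37C in 5% CO2, then CellTiter-Glo for 5 min at room temperature before luminescence reading.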

The nature of test [9]: Quantitative High-Throughput drug screen in 47 multiple myeloma cell lines against the NCATS MIPE library collection: Karpas417_ECACC cell viability assay (AID 1918961). The conditions noted are these: Karpas417 myeloma viability, CellTiter-Glo ATP luminescence, 48 h; viability (% of DMSO): at 45.8 µM (top of the series). An outline of the steps:
as §4

A short description of test [10]: Quantitative High-Throughput drug screen in 47 multiple myeloma cell lines against the NCATS MIPE library collection: ARD_JJKsccE7 cell viability assay (AID 1918929). The essentials:
as §3

On to `CCc1c2c(nc3ccc(OC(=O)N4CCC(N5CCCCC5)CC4)cc13)-c1cc3c(c(=O)n1C2)COC(=O)[C@]3(O)CC`, for which the Potency in test [1] was 0.743 µM (active); in test [2] it was 0.935 µM (active); in [3], 1.48 µM (active).

Consider `S=P(N1CC1)(N1CC1)N1CC1`, for which the Potency result in [1], in test [4] and in test [5] was “inactive” each time. Moreover, the Potency in [6] was 0.0118 µM (active).

Consider `CN(C)CCc1c[nH]c2ccc(CS(=O)(=O)N3CCCC3)cc12`, for which the Potency result in test [1], in test [4], in [5], in [7] and in test [6] was “inactive” in each case. In addition, in [3], the Potency was 16.6 µM (active).

Turning to `CO[C@@H]1[C@@H](OC(N)=O)[C@@H](O)[C@H](Oc2ccc3c(O)c(NC(=O)c4ccc(O)c(CC=C(C)C)c4)c(=O)oc3c2C)OC1(C)C`, the figures for the Potency in test [1], in [3] and in test [5] were 0.935 µM (active), 2.64 µM (active) and 5.26 µM (active), respectively.

On to `Nc1nc(N)c2nc(CNc3ccc(C(=O)NC(CCC(=O)O)C(=O)O)cc3)cnc2n1` (stereo not given), for which the Potency in [1] is 0.0372 µM (active); in test [5], 0.0418 µM (active). Moreover, the Potency result in test [4] was “inactive”.

On to `OC(Cn1cncn1)(Cn1cncn1)c1ccc(F)cc1F`, for which the Potency entry in test [1], in test [4], in test [5] and in test [8] was “inactive” throughout.

Regarding `CC(C)C1CCC(C(=O)N[C@H](Cc2ccccc2)C(=O)O)CC1` (stereo not given in full), the Potency entry in [1], in [4], in [3], in [5] and in test [7] was “inactive” throughout.

For the compound `O[C@@H](CNC[C@H](O)[C@H]1CCc2cc(F)ccc2O1)[C@@H]1CCc2cc(F)ccc2O1`, the Potency is 14.8 µM (active) in [1], 20.9 µM (active) in test [4], 26.4 µM (active) in [3] and 23.5 µM (active) in test [5].

With `COc1cc2ncnc(Nc3cccc(Cl)c3)c2cc1OC`, the Potency in test [1] was 26.4 µM (active); in [2], 20.9 µM (active); in test [6], 33.2 µM (active).

`CC1(C)[C@H](C(=O)O)N2C(=O)C[C@H]2S1(=O)=O`: the Potency entry in test [1], in test [4], in test [5], in test [7] and in test [8] was “inactive” each time.

Turning to `NC(N)=NC(N)=NCCc1ccccc1`, the Potency in test [1] was 14.8 µM (active); in test [3], 16.6 µM (active); in [5], 4.69 µM (active).

Regarding `CN1CCCC(n2nc(Cc3ccc(Cl)cc3)c3ccccc3c2=O)CC1` (stereo not given), the Potency is 6.62 µM (active) in test [1]; 6.62 µM (active) in test [3]; 14.8 µM (active) in test [5]; 1.32 µM (active) in [8]; 2.96 µM (active) in [6].

For the compound `NC1(c2ccc(-c3nc4ccn5c(=O)[nH]nc5c4cc3-c3ccccc3)cc2)CCC1`, the Potency in test [1] was 14.8 µM (active); in [3], 5.9 µM (active); in test [5], 0.662 µM (active); in test [7], 1.48 µM (active); in [8], 11.8 µM (active); in test [6], 5.26 µM (active). Moreover, the Potency entry in test [4] is “inactive”.

`CCCCCCNC(=O)n1cc(F)c(=O)[nH]c1=O`: the Potency in [1] is 8.33 µM (active); in [5], 16.6 µM (active); in test [6] it was 23.5 µM (active). Moreover, the Potency result in test [4] was “inactive”.

Turning to `CC(C(=O)O)c1ccc2c(c1)CC(=O)c1ccccc1S2` (stereo not given), the Potency result in [1], in test [2], in test [5] and in test [8] was “inactive” each time.

As for `CCN(C)C(=O)Oc1cccc([C@H](C)N(C)C)c1`, the Potency entry in test [1], in test [5] and in [7] was “inactive” in each case. The Potency in test [4] is 0.0332 µM (active).

Regarding `COc1c(N2CCNC(C)C2)c(F)cc2c(=O)c(C(=O)O)cn(C3CC3)c12` (stereo not given), the Potency entry in test [1], in test [4], in test [3], in test [5] and in test [6] was “inactive” each time.

As to `CO[C@@]12[C@H](COC(N)=O)C3=C(C(=O)C(C)=C(N)C3=O)N1C[C@@H]1N[C@@H]12`, the Potency was 26.4 µM (active) in test [1], 33.2 µM (active) in test [3], 26.4 µM (active) in [5] and 26.4 µM (active) in [6]. Besides, the Potency entry in test [4] is “inactive”.

In the case of `N[C@@H](C(=O)N[C@@H]1C(=O)N2C(C(=O)O)=C(Cl)CS[C@H]12)c1ccccc1`, the Potency entry in test [1], in [3], in test [5], in [7], in [8] and in test [6] was “inactive” each time.

With `NC(=O)c1ccc2[nH]ccc2c1`, the Potency entry in test [1], in test [4], in test [5] and in test [7] was “inactive” in each case.

Regarding `Nc1ccc(S(=O)(=O)Nc2ccccn2)cc1`, the Potency result in test [1], in test [4], in test [5] and in [8] was “inactive” in each case.

`Nc1nc(N)nc(-c2cc(Cl)ccc2Cl)n1`: the Potency result in test [1], in [9], in test [3], in test [5] and in test [6] was “inactive” in each case.

As for `OCc1ccc(-c2nn(Cc3ccccc3)c3ccccc23)o1`, the Potency result in test [1] and in test [5] was “inactive” throughout. The Potency in test [3] was 2.64 µM (active).

Regarding `COc1cnc(NS(=O)(=O)c2ccc(N)cc2)nc1`, the Potency result in [1] and in test [5] was “inactive” in each case.

For the compound `CC(C)OC(=O)C(C(=O)OC(C)C)=C1SC=CS1`, the Potency result in [1], in test [4], in [5], in [7] and in test [6] was “inactive” in each case.

For the compound `C[C@@H](NCCCc1cccc(C(F)(F)F)c1)c1cccc2ccccc12`, the Potency entry in test [1] and in test [3] was “inactive” throughout. Further, in test [5], the Potency was 13.2 µM (active).

Regarding `Cc1ccnc2c1NC(=O)c1cccnc1N2C1CC1`, the Potency entry in [1], in test [4], in test [7] and in test [6] was “inactive” each time.

Consider `CCCCS(=N)(=O)CCC(N)C(=O)O` (stereo not given), for which the Potency entry in test [1], in test [2], in [5] and in test [6] was “inactive” throughout.

In the case of `COCCCOc1cc(C[C@@H](C[C@H](N)[C@@H](O)C[C@H](C(=O)NCC(C)(C)C(N)=O)C(C)C)C(C)C)ccc1OC`, the Potency entry in [1], in test [4], in [3] and in test [5] was “inactive” throughout.

Turning to `CC(C)(Sc1cc(C(C)(C)C)c(O)c(C(C)(C)C)c1)Sc1cc(C(C)(C)C)c(O)c(C(C)(C)C)c1`, the Potency entry in test [1], in test [4] and in test [6] was “inactive” throughout.

With `CN(Cc1cc(Br)cc(Br)c1N)C1CCCCC1`, the Potency entry in test [1], in [4] and in [5] was “inactive” in each case.

Regarding `CC(C)(C)NC(=O)[C@H]1CC[C@H]2[C@@H]3CC[C@H]4NC(=O)C=C[C@]4(C)[C@H]3CC[C@]12C`, the Potency result in test [1] and in test [7] was “inactive” throughout. For the same compound, the Potency in test [3] is 1.18 µM (active); in [5] it was 4.18 µM (active).

As for `C[C@@H]1CN(c2c(F)c(N)c3c(=O)c(C(=O)O)cn(C4CC4)c3c2F)C[C@H](C)N1`, the Potency result in test [1], in [4], in [5] and in test [7] was “inactive” in each case.

In the case of `Cn1c(=O)c2c(ncn2CC(O)CO)n(C)c1=O` (stereo not given), the Potency result in test [1], in test [4], in test [3], in [5], in test [7] and in test [8] was “inactive” each time.

`CCC(C)(C)c1ccc(CC(C)CN2C[C@@H](C)O[C@@H](C)C2)cc1` (stereo not given in full): the Potency result in test [10], in test [4] and in test [7] was “inactive” throughout.

In the case of `CNNCc1ccc(C(=O)NC(C)C)cc1`, the Potency entry in test [4], in test [3], in [5], in [7] and in [6] was “inactive” each time. Besides, the Potency in [2] was 2.96 µM (active).
